A selection: hits, their analogues and other compounds. The true share with any hit is near 9.2%.
FLuc modulator – counter-screen for miR-21 project: firefly luciferase inhibitors or activators. P08659. purified FLuc, Km substrates, luminescence inhibition. Potency, µM (highest dose often 57.5 µM), usual class: inhibitors. actives 6.9% (n = 360,000). AID 588342; note: nearly all actives have a fitted effect of over 55% in size
Target sequence (P08659 whole entry, looked up): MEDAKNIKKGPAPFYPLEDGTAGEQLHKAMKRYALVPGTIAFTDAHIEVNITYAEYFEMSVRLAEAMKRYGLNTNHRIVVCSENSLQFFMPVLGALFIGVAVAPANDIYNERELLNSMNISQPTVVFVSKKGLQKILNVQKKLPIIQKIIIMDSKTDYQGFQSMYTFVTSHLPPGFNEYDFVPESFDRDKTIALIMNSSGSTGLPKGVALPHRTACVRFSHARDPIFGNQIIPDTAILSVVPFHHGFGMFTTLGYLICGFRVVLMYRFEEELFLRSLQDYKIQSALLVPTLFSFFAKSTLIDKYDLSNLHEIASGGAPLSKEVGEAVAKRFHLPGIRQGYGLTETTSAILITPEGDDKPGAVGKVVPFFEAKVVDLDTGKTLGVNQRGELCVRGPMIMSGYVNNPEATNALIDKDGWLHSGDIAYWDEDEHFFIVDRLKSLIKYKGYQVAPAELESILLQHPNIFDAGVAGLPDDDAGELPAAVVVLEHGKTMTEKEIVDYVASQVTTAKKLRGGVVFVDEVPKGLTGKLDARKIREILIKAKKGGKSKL
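Purified P. pyralis luciferase, 10 nM final, with Km-level 10 uM D-luciferin and 10 uM ATP in 50 mM Tris acetate pH 7.5, 10 mM Mg acetate, 0.01% Tween-20, 0.05% BSA; 6-point qHTS titration about 60 µM downward; luminescence read.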
SMN2 splice enh – enhancers of SMN2 splice variant expression | HEK293 SMN2-luciferase splicing reporter, luminescence, 30-36 h | AID 1458 | actives 2.8% (n = 210,000) | Potency, µM (highest dose often 46.1 µM), usual class: activators; note: nearly all actives have a fitted effect of over 55% in size
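HEK293 cells carry an SMN2 minigene-luciferase reporter in which exon 7 inclusion puts luciferase in frame. Cells were seeded at 2000 cells/well, attached for 10-12 hours, then exposed to compounds for 30-36 hours at 37C before ONE-Glo luminescence.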
NPC1 promoter act – activates the NPC1 promoter | actives 2.4% (n = 320,000) | Potency, µM (top dose mostly 9.22 µM), usual class: activators | Huh7 NPC1 promoter luciferase reporter, 24 h; note: nearly all actives have a fitted effect of over 60% in size
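Compounds in DMSO were transferred onto Huh7 NPC1-luciferase reporter cells pre-incubated 2 h; after 24 h at 37 °C, Amplite reagent was dispensed and luminescence recorded 10 min later.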
Rab9 prom act – activates the Rab9 promoter; Huh7 Rab9 promoter-luciferase reporter, luminescence, 24 h; Potency, µM (top dose mostly 9.22 µM), actives largely listed as activators; actives 2.8% (n = 320,000); note: nearly all actives have a fitted effect of over 60% in size
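Luciferase signal after 10 min detection reagent at ambient indicates Rab9 promoter upregulation; stably transfected Huh7 cells were treated 24 h with compound in DMSO at 37 °C, 5% CO2.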
ELG1 genotoxic – inducers of genotoxicity in HEK293T ELG1-luciferase cells; Potency, µM (titrated, usually from 46 µM), hits mostly activators; HEK293T ELG1-luciferase reporter, luminescence, 16 h; actives 1.3% (n = 330,000); note: nearly all actives have a fitted effect of over 60% in size
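Luminescence read-out: rising ELG1-luciferase signal, reflecting elevated ELG1 protein under genetic stress, flags genotoxic compounds. Cells were treated for 16 hr at 37 °C before ONE-Glo detection.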
ELG1 DNA repair – ELG1-dependent DNA repair inhibition; actives 2.3% (n = 330,000); HEK293T ELG1-luciferase reporter, luminescence, 16 h; DNA damage induced by 5-fluorouridine; Potency, µM (top dose mostly 46.1 µM), most hits filed as inhibitors; note: nearly all actives have a fitted effect of over 55% in size
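DMSO vehicle served as the neutral condition. Each well held 2,000 cells given 5-fluorouridine plus compound; after 16 hr at 37 °C/5% CO2, ONE-Glo was added and luciferase measured 30 min later.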
Numbers stand for hits; - = inactive; ? = inconclusive; . = not tested or not shown; ! = not confirmed by another sample. Calls come from the whole dose curve; as a rule, active = well fitted curve in the direction sought with a large enough effect; inconclusive = small, poorly fitted or top-dose-only effect, or another doubt; inactive = no such curve, though single readings can be large; an effect the other way counts as inactive or inconclusive.

SMILES	FLuc modulator	SMN2 splice enh	NPC1 promoter act	Rab9 prom act	ELG1 genotoxic	ELG1 DNA repair
CCOC(=O)c1cccc(Nc2nc(-c3cccnc3)nc3ccccc23)c1	-	-	-	-	-	9.2µM
CCOC(=O)CSc1nc(N)c(C(=O)Nc2ccc(N(C)C)cc2)s1	8.5µM	-	-	-	-	-
Clc1ccc(OCc2cc(-c3ccccc3)no2)c(Cl)c1	0.38µM	0.5µM	0.5µM	0.63µM	?	?
O=C(N/N=C/c1cccs1)c1ccc2ccccc2c1	10.7µM	.	-	?	-	?
CC(C)(C)C(=O)COC(=O)c1cc2ccccc2cc1O	6.7µM	?	-	-	?	?
COCc1ccc(C(=O)Nc2cccc(S(=O)(=O)N(C)c3ccccc3)c2)cc1	.	.	.	.	-	18µM
CCc1ccc(CNC(=O)c2ccc3c(c2)c(C)c(C)n3Cc2ccccc2)cc1	-	.	.	.	.	.
O=C(O)c1ccccc1-c1ccccc1C(=O)Nc1ccc(F)cc1	-	.	-	-	-	-
Cc1ccc(N2C(=NC(=O)c3ccccc3)SC3CS(=O)(=O)CC32)cc1 (stereo not given)	-	.	-	-	-	-
COc1ccc(/C=N/Nc2nc(Nc3ccccc3)nc(N3CCCCC3)n2)c(OC)c1	6.7µM	-	-	-	-	21µM
Cc1ccc(C(=O)/C=C/c2c[nH]c3ccccc23)cc1	5.36µM	?	3.98µM	3.55µM	?	?
COc1ccc2cc3c(N)c(C(=O)NCc4ccco4)sc3nc2c1	6µM	13µM	?	2µM	-	?
O=C(N/N=C/c1c[nH]c2ccccc12)c1cc(-c2ccc(-c3ccccc3)cc2)n[nH]1	1.3µM	-	-	?	-	?
O=C(NNC(=O)c1ccccc1Br)c1ccncc1	-	.	-	-	-	-
CCOc1ccc(C(=O)NC2=NCCS2)cc1	11µM	14µM	1.1µM	0.5µM	?	?
COc1ccc(N(CC(=O)Nc2cc(OC)cc(OC)c2)S(=O)(=O)c2c(C)noc2C)cc1	-	-	.	.	.	.
CCOc1cc(/C=C/C(=O)c2ccc(OC)c(CN3CCOCC3)c2)cc(Br)c1O	-	.	-	-	-	18µM
CSc1ncccc1C(=O)OCC(=O)Nc1nc(C)c(Cl)cc1Cl	.	.	.	.	-	-
O=C(O)c1ccc(N/N=C/c2ccnc3ccccc23)cc1	1.3µM	.	0.56µM	?	?	?
COc1cc(C)ccc1OCc1cc(C(=O)NCc2ccncc2)no1	12µM	.	2.8µM	2µM	18µM	?
COCc1c(C#N)c(NCc2cc(OC)c(OC)c(OC)c2)nc(C)c1[N+](=O)[O-]	-	.	-	-	-	16µM
CC(=O)Nc1cc(C(=O)Nc2ccc3c(c2)N(C)C(=O)c2ccccc2S3)ccc1C	-	.	.	.	.	.
Cc1cccc(NC(=O)c2c(Br)sc3c2CCCC3)c1	?	-	.	.	.	.
CCCn1c(=O)c(C)cn2nc(N)nc12	.	.	-	-	.	.
C/C(=N\NC(=O)c1ccn[nH]1)c1cn(C)nc1C	12µM	11µM	?	?	?	?
SMILES	FLuc modulator	SMN2 splice enh	NPC1 promoter act	Rab9 prom act	ELG1 genotoxic	ELG1 DNA repair
CCN(CC)C(=O)CSc1nc(-c2ccccc2F)nc2c1Cc1c(CO)cnc(C)c1O2	-	.	.	.	.	.
O=C(Nc1ccc(F)cc1F)C(Cc1ccccc1)N1Cc2ccccc2C1=O (stereo not given)	-	.	.	.	.	.
NC(=S)N/N=C/c1ccc(-c2ccccc2)o1	?	-	-	-	-	-
CCOc1ccc(C(=O)NCCn2cc(SCC(=O)Nc3cc(C)on3)c3ccccc32)cc1	12µM	-	-	-	-	?
O=C(/C=C/c1ccc[nH]1)c1ccccc1	12µM	-	-	?	-	?
Cc1ccccc1NC(=O)c1c(NC(=O)C(F)(F)F)sc2c1CCCCC2	10.7µM	-	.	.	.	.
O=C(O)c1ccc(/C=N/Nc2ncc(Cl)cc2Cl)cc1	?	.	-	-	-	?
CCCCc1c(C)c2ccc(OCC(C)=O)cc2oc1=O	19µM	15.8µM	3.16µM	2.82µM	5.17µM	?
CCOC(=O)c1nc(N/N=C/c2ccccc2)sc1Br	7.57µM	.	-	-	-	-
O=C(O)c1cc(N=Nc2ccc([N+](=O)[O-])cc2)ccc1O	.	14.1µM!	.	.	.	.

Screens (PubChem BioAssay)
